The source made the active and inactive calls.
Tests used:
[1] = system: Human papillomavirus type 1a protein E7 (residues 44-93); experiment: HPV1a E7 fragment binders on microarrays, primary screen, biochemical, small-molecule microarray, residues 44-93, 635 nm fluorescence (AID 1108); settings: small-molecule microarray binding, fluorescence 635 nm; higher = more signal;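 further: E7 fragment applied at 1 µg/mL in TBST for 1 h at 4 C; score combines spot fluorescence with its signal to noise ratio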
[2] = modulators of HCV replicon luciferase signal, primary screen, HCV replication inhibitor project, Huh7 cells, luciferase reporter (AID 1109); settings: 48 h, higher = more signal;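 further: huh7 hepatoma cells harbouring a luciferase neomycin HCV replicon reporter; luciferase luminescence as measure of HCV replicon replication; test concentration not given here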
[3] = molecular target: Left-right determination factor 2 (Homo sapiens) (UniProt O00292); experiment: LEFTY2 binders on small-molecule microarrays, primary screen, biochemical, small-molecule microarray, 635 nm fluorescence scan (AID 1110); settings: LEFTY2 binding, higher = more signal
Left-right determination factor 2 (Homo sapiens), sequence (O00292 whole entry, looked up): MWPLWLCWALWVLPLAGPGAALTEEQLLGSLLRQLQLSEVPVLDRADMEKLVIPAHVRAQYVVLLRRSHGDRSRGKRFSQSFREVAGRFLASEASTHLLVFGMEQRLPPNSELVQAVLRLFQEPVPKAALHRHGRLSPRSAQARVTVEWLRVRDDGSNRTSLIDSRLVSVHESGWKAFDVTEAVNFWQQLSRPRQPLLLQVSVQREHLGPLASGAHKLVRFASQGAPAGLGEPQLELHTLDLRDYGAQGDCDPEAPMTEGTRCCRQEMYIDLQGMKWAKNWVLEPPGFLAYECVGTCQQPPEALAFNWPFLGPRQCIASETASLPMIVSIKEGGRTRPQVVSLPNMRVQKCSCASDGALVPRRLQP

[4] = molecular target: Calmodulin-1 (Homo sapiens) (UniProt P0DP23); experiment: CALM1 binders on microarrays, EGTA buffer, profiling panel, biochemical, small-molecule microarray, Cy5-labelled CALM1 (AID 1111); settings: Cy5-CALM1 binding fluorescence, higher = more signal;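 further: labelled calmodulin applied in Tris saline Tween buffer holding calcium plus EGTA and DTT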
[5] = molecular target: Calmodulin-1 (Homo sapiens) (UniProt P0DP23); experiment: calcium-bound CALM1 binders on microarrays, profiling panel, artefact control for SMM control-protein annotation, biochemical, small-molecule microarray, Cy5-labelled CALM1, plus calcium (AID 1112); settings: Cy5-CALM1 binding fluorescence, higher = more signal;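 further: score merges spot fluorescence with signal to noise from triplicate slides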
[6] = small-molecule microarray binders of probe aWnt5a, primary screen, biochemical, biotinylated probe, 635/667 nm fluorescence (AID 1113); settings: higher = more signal;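 further: score merges 667 nm fluorescence intensity with signal-to-noise per printed feature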
[7] = small-molecule microarray binders of probe aShh, primary screen, biochemical, biotinylated probe, 635/667 nm fluorescence (AID 1114); settings: higher = more signal;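 further: probe is biotin-labelled aShh protein from a stem cell growth factor screen; measures binding of labelled protein to compounds printed on the slide; score merges feature fluorescence at 667 nm with signal-to-noise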
[8] = small-molecule microarray binders of probe aNog, primary screen, biochemical, biotinylated probe, 635/667 nm fluorescence (AID 1115); settings: higher = more signal;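 further: probe is biotinylated aNog protein used at 0.15 µg/mL for 1 h at 4 C; z-score combines 667 nm fluorescence of each spot with its signal to noise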
[9] = molecular target: Torsin-1A-interacting protein 1 (Homo sapiens) (UniProt Q5JTV8); experiment: LAP1 binders from COS7 cell lysate, primary screen, small-molecule microarray, 635/667 nm fluorescence (AID 1116); settings: COS7-hLAP1 lysate binding, 635 nm fluorescence, higher = more signal
Torsin-1A-interacting protein 1 (Homo sapiens), sequence (Q5JTV8 whole entry, looked up): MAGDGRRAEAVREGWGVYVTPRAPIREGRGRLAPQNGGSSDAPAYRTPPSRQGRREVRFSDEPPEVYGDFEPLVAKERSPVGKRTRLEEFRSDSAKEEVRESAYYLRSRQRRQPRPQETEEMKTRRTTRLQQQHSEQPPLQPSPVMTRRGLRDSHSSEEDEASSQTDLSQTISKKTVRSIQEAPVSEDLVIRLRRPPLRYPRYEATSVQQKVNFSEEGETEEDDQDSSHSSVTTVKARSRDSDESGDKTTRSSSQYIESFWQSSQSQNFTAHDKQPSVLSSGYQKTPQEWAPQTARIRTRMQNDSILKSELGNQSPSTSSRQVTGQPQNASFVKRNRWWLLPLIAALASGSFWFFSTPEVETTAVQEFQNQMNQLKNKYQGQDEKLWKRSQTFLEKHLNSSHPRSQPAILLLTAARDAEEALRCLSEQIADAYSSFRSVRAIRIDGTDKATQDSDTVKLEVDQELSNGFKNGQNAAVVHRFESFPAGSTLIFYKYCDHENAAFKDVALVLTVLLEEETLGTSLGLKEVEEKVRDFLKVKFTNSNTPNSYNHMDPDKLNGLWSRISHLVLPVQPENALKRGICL

[10] = molecular target: Alpha-bungarotoxin (Bungarus multicinctus) (UniProt P60615); experiment: alpha-bungarotoxin binders on microarray, profiling panel, artefact control for SMM control protein annotation, biochemical, small-molecule microarray, Alexa647 label, 635/667 nm fluorescence (AID 1117); settings: alpha-BTX-A647 binding fluorescence, higher = more signal
Alpha-bungarotoxin (Bungarus multicinctus), sequence (P60615 whole entry, looked up): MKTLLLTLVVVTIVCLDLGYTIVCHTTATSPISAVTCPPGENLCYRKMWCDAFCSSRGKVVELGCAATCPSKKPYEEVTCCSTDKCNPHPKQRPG

Albumin (Bos taurus) = Albumin (Bos taurus) (UniProt P02769); experiment: bovine serum albumin binders on microarray, profiling panel, artefact control for SMM control protein annotation, biochemical, small-molecule microarray, Alexa647 label, 635/667 nm fluorescence (AID 1118); settings: BSA-A647 binding, fluorescence 635 nm, higher = more signal;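 further: score merges 667 nm emission intensity and signal-to-noise per printed compound spot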
Albumin (Bos taurus), sequence (P02769 whole entry, looked up): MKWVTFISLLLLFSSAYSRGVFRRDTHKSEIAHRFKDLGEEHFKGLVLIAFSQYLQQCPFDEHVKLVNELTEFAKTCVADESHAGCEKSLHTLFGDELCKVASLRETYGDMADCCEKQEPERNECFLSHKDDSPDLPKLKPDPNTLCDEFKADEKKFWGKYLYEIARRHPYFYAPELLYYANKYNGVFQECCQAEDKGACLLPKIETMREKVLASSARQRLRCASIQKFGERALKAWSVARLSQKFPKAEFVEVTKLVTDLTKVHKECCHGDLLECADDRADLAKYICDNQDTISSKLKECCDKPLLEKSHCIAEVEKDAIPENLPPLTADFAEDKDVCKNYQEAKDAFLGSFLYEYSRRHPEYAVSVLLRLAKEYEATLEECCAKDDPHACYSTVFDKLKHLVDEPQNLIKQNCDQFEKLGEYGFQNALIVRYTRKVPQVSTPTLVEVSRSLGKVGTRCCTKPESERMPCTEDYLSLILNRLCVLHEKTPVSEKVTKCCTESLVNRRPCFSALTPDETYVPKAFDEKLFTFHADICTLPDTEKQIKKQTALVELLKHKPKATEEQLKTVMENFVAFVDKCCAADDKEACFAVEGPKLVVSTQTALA

[11] = small-molecule microarray binders of probe aXIP, primary screen, biochemical, NeuroSMM set, 635/667 nm fluorescence (AID 1119); settings: higher = more signal, called active from +8 up or from −8 down;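 further: probe is the protein aXip251-270 applied at 1 µg/mL to compound-printed slides; binding of probe to printed compounds measured as 667 nm fluorescence plus signal to noise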
[12] = small-molecule binders of probe aNOTCH3, primary screen, biochemical, small-molecule microarray, 635/667 nm fluorescence (AID 1120); settings: higher = more signal;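 further: probe is a biotin-tagged antibody raised against NOTCH3 rather than NOTCH3 protein; score merges spot fluorescence near 667 nm with spot signal to noise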
[13] = small-molecule binders of probe aNOTCH2, primary screen, biochemical, small-molecule microarray, 635/667 nm fluorescence (AID 1121); settings: higher = more signal;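 further: score merges feature fluorescence read at 667 nm with its signal to noise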
[14] = molecular target: Carbonic anhydrase 2 (Homo sapiens) (UniProt P00918); experiment: CAII small-molecule binders, profiling panel, biochemical, small-molecule microarray, Alexa647-labelled CAII (AID 1122); settings: CAII-A647 binding fluorescence, higher = more signal
[15] = COS7 lysate on small-molecule microarray, probe aHis, 635 nm (AID 1123); settings: COS7 cell lysate, fluorescence, higher = more signal;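 further: z-score combines 667nm fluorescence intensity with signal-to-noise per printed compound spot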
[16] = compound binding in COS7 lysate, probe aLAP1, primary screen, cell lysate, small-molecule microarray (AID 1124); settings: probe aLAP1, fluorescence, higher = more signal;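 further: lysate comes from COS7 cells expressing LAP1 and is applied at 0.3 µg/mL; score merges spot fluorescence near 667 nm with signal-to-noise over triplicate slides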
Sam68 (KHDRBS1) = experiment: Sam68 small-molecule binders, primary screen, biochemical, small-molecule microarray, 635 nm fluorescence (AID 1125); settings: small-molecule microarray binding, higher = more signal;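 further: score merges 667 nm channel intensity with signal to noise over triplicate slides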
[17] = system: Chordin-like protein 2 (CHRDL2); experiment: CHRDL2 small-molecule binders, primary screen, biochemical, small-molecule microarray, 635 nm fluorescence (AID 1126); settings: small-molecule microarray binding, fluorescence 635 nm; higher = more signal;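 further: printed compound slides probed with Chrdl2 protein at 4 µg/mL for 1 h at 4 C; score merges 667 nm emission intensity with signal to noise over three replicate slides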
[18] = molecular target: Concanavalin-A (Canavalia ensiformis) (UniProt P02866); experiment: ConA small-molecule binders, primary screen, artefact control for SMM control protein annotation, biochemical, small-molecule microarray, Alexa647 label, 635 nm (AID 1127); settings: ConA-A647 binding fluorescence, higher = more signal;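 further: z combines 667 nm emission intensity with signal-to-noise across three replicate slides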
Concanavalin-A (Canavalia ensiformis), sequence (P02866 whole entry, looked up): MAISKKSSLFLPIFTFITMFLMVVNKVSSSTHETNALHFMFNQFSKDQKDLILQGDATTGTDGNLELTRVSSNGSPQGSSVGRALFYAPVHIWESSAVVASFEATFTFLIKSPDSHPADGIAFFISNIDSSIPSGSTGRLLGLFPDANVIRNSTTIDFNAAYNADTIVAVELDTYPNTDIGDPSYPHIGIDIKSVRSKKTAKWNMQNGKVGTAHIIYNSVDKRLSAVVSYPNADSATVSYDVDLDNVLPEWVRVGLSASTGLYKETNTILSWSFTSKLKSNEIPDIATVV

| SMILES | composite z-score [1] | z-score [2] | composite z-score [3] | composite z-score [4] | composite z-score [5] | composite z-score [6] | composite z-score [7] | composite z-score [8] | composite z-score [9] | composite z-score [10] | composite z-score (Albumin (Bos taurus)) | composite Z-score [11] | composite z-score [12] | composite z-score [13] | composite z-score [14] | composite z-score [15] | composite z-score [16] | composite z-score (Sam68 (KHDRBS1)) | composite z-score [17] | composite z-score [18] |
| --- | --- | --- | --- | --- | --- | --- | --- | --- | --- | --- | --- | --- | --- | --- | --- | --- | --- | --- | --- | --- |
| COc1ccc(-c2cc3c(c(CCc4ccccc4)n2)[Si](C(C)C)(C(C)C)OC3)cn1 | -0.681 | -0.42 | 0.209 | -0.113 | 0.151 | -0.15 | -0.147 | -0.115 | -0.0389 | 0.104 | -0.0428 | 0.147 (inactive) | -0.152 | -0.169 | -0.173 | 0.132 | -0.376 | -0.296 | 0.105 | -0.0689 |
| CCOC(=O)C1=C[C@@H](c2ccccc2)N(S(=O)(=O)c2ccc(C)cc2)[C@H]1c1ccccc1Cl | 1.32 | -1.55 | 0.553 | 1.06 | -0.651 | -0.0161 | 0.0121 | -0.0784 | 0.731 | 1.04 | 0.729 | 0.0277 (inactive) | 0.112 | 0.23 | 0.389 | 1.66 | 0.772 | 1.26 | 0.359 | 0.752 |
| COc1ccc([Si](C)(C)[C@@H]2[C@@H](CC(=O)N3Cc4ccccc4C[C@H]3CO)O[C@]3(C(=O)N(Cc4cccc(N5C(=O)c6cccc7cccc5c67)c4)c4ccccc43)[C@H]2C)cc1 | 1.21 | -3.68 | 0.98 | 0.937 | 1.46 | -0.0685 | -0.17 | -0.237 | 0.83 | 0.886 | -0.566 | -0.0894 (inactive) | 0.143 | -0.0928 | 0.598 | 1.26 | -0.235 | 0.817 | 1.27 | 1.12 |
| C=C(/C(=C/C[C@@H](OC(C)=O)c1cccc(OCCO)c1)c1cc(C(=O)OC)ccc1OC)C(C)C | 0.522 | -1.53 | 0.256 | -0.343 | -0.563 | -0.221 | -0.221 | -0.223 | 0.189 | 0.215 | 0.805 | 0.142 (inactive) | -0.0014 | -0.177 | 0.447 | 0.206 | 0.0418 | 0.531 | 0.0865 | 0.574 |
| C=CCC(OC(C)=O)[C@@H]1[C@@H](N(Cc2cccc3ccccc23)C(=O)c2cccc3ccccc23)c2cc(OCCCO)ccc2N1C(=O)c1ccc(-c2ccccc2)cc1 (stereo not given in full) | -0.0699 | -0.599 | 0.79 | 0.0898 | 0.766 | 0.0229 | -0.117 | -0.215 | 0.197 | -0.574 | -0.0704 | -0.0014 (inactive) | 0.122 | -0.143 | 0.115 | 0.888 | -0.35 | -0.159 | 0.25 | -0.132 |
| O=C1O[C@H](c2ccccc2)[C@H](c2ccccc2)N2[C@H]1[C@@H](C(=O)N1CCN(c3ncccn3)CC1)[C@]1(C(=O)Nc3ccc(C#CC4(O)CCCCCC4)cc31)[C@H]2c1ccc(OCCO)cc1 | 1.44 | -1.58 | 1.51 | 2.26 | 1.24 | 0.793 | 0.543 | 2.34 | 3.93 | 2.81 | 0.0591 | 6.42 (inactive) | 1.39 | 0.606 | 0.62 | 3.46 | 1.61 | 1.29 | 1.41 | 1.1 |
| CCOC(=O)C1=CC[C@@H](c2cccc(Cl)c2)N(S(=O)(=O)c2ccc(C)cc2)C1 | 0.412 | -1.76 | -0.326 | 1.06 | 0.573 | -0.232 | -0.0035 | 0.424 | 2.68 | 0.703 | 0.839 | -0.659 (inactive) | -0.0661 | -0.0488 | 0.685 | 2.15 | 0.568 | 0.674 | 0.0917 | 0.721 |
| O=C1C2C=CC(C(O)c3ccc(F)cc3)N(n3cnnc3)C2C(=O)N1Cc1ccccc1 (stereo not given) | -0.305 | -0.574 | -0.856 | -0.171 | 0.451 | -0.0781 | -0.203 | 0.146 | 0.419 | -0.39 | -0.224 | 0.878 (inactive) | 0.0065 | -0.14 | 0.561 | 0.747 | -0.138 | -0.256 | -0.62 | -0.129 |
| C=CCOC(=O)[C@H]1[C@@H]2C(=O)O[C@@H](c3ccccc3)[C@@H](c3ccccc3)N2[C@@H](c2ccc(OCCOC(=O)[C@@H]3C[C@@H]4C(=O)N5CCC[C@H]5C(=O)N4[C@@H]3c3ccc(O)cc3)cc2)[C@]12C(=O)Nc1ccc(I)cc12 | -0.0566 | -1.71 | 0.621 | 0.793 | 0.29 | -0.117 | -0.155 | 0.633 | 0.521 | 0.881 | -0.572 | 0.486 (inactive) | -0.33 | -0.118 | 0.0118 | 0.897 | 0.163 | 0.27 | 0.851 | 1.01 |
| Cn1cccc1C(O)C1C=CC2C(=O)NC(=O)C2N1Nc1ccc(Cl)cc1Cl (stereo not given) | 0.981 | -0.202 | -0.378 | 2.24 | 0.879 | 0.0044 | 0.184 | 1.92 | 2.08 | 2.28 | 1.04 | 0.589 (inactive) | 0.569 | 0.403 | 0.731 | 2.79 | 1.26 | 1.29 | -0.851 | 1.21 |
| CN(C)c1ccc(C(O)C2C=CC3C(=O)N(c4ccccc4)C(=O)C3N2Nc2ccc([N+](=O)[O-])cc2)cc1 (stereo not given) | 1.37 | -1.52 | -0.162 | 0.603 | -0.534 | 0.0809 | 0.0697 | 0.638 | 0.926 | 1.46 | 0.653 | 0.103 (inactive) | 0.307 | -0.133 | 0.27 | 2.1 | 0.15 | 1.29 | -0.437 | 1.05 |
